This is part of a sample that, as a whole, favours compounds with a hit. Of some 83,000 tested, about 20% had one in any assay.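 Method: cells in 96-well plates; compound added at one concentration; 48 h incubation; percent growth measured; values under 10 scored active.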 Values without a mark were called inactive. Active and inactive are the calls of the source.

For the experiment, the system named is NCI-H23 lung. The experiment in a line: NCI-60 one-dose screen, 48 h (100 = growth as untreated, 0 = no growth, -100 = all killed). Conditions: 10 µM.
On to `COC(=O)[C@@H]1[C@H](O)[C@H](C)[C@H](O)[C@@](C)(O)/C=C\C=C(C)C(=O)Nc2c(C)c(OC(C)=O)c3c(c2O)C(=O)C(C)=C2OCOC(=C23)C(C)=C[C@@](C)(O)[C@H](O)[C@@H](C)[C@H]1OC(C)=O`, for which the growth is 101%.
With `O=C(CC(C(=O)c1ccccc1)N1CCOCC1)c1ccccc1` (centres undefined), the growth is 97.4%.
In the case of `COc1ccc(-c2nc(-c3nc4cc(Cl)c(F)cc4[nH]3)c3ccccn23)cc1`, the growth was 85.8%.
As for `CCCCCCCCCCCC[n+]1ccc(C(N)=O)cc1`, the figure is 23.5%.
On to `COC(=O)C1=NNC(=S)N(c2cc(C)[nH]n2)C(=O)C1`, for which the growth was 99.1%.
Consider `CCN1Cc2c(/C=C/c3ccccc3)nc3ccc(OC)cc3c2N(c2cccc(Cl)c2)C1`, for which the growth was 59.1%.
With `O=C(Nc1ccncc1)C(=O)c1cn(S(=O)(=O)c2cccc3ccccc23)c2ccccc12`, the growth is 62.1%.
In the case of `CCN(CC)CCOc1nc2cc(OC)c(OC)cc2c2c1-c1ccc(OC)cc1C2=O`, the growth was 77.3%.
With `Nc1c(C(=O)Nc2cccc(F)c2)sc2nc3c(cc12)C(=O)CCC3`, the growth was 41.6%.
In the case of `CN(C)C=Nc1cc(Cl)ccc1Cl`, the growth is 101%.
Take `CC12O[C@H](C[C@@H](O)[C@H]1O)n1c3ccccc3c3c4c(c5c6ccccc6n2c5c31)C(=O)N(CCCN)C4=O`: the growth was 28.9%.
On to `S=C1SCC(c2ccccc2)S1` (centres undefined), for which the growth is 113%.
As to `N=C(N)c1ccc(-c2ccc(-c3cccs3)o2)cc1`, the growth is 85.1%.
In the case of `CC(C)(C)c1cc(Br)cc(C(C)(C)C)c1O`, the growth is 107%.
Take `COc1cc(C(=O)/C=C/c2cc(-c3cc(OC)c(OC)c(OC)c3)n[nH]2)cc(OC)c1OC`: the growth is 68.4%.
The result for `COc1cc(NC(=O)CCSc2nc3ccc(Cl)cc3c(=O)n2Cc2ccccc2)cc(OC)c1OC` reads 93.5%; that for `COc1ccc(-c2nn(-c3cccc(NC(=O)Nc4cccc(C(F)(F)F)c4)c3)cc2-c2ccncc2)cc1Cl`, 5.45% (active); that for `COc1ccc(-c2nn(-c3cccc(NC(=O)c4ccc(Cl)c(Cl)c4)c3)cc2-c2ccncc2)cc1Cl`, 94.9%.
For the compound `CC(C)(C#N)Nc1ccccc1`, the growth is 108%.
As for `O=S(=O)(Nc1ccccn1)c1ccc(N=Nc2ccc(O)c3ncccc23)cc1`, the figure is 14.5%.
As to `CC(C)C[C@H](NC(=O)[C@H](Cc1cccc2ccccc12)NS(=O)(=O)c1cccc2cccnc12)B(O)O`, the growth is -52.9% (active).
In the case of `COc1cc(Cl)cc(-c2nn(-c3cccc(NC(=O)Nc4ccc(Cl)c(C(F)(F)F)c4)c3)cc2-c2ccncc2)c1`, the growth is 0.301% (active).
In the case of `O=C(Nc1ccc(CN2CCc3nc4cc(O)c(O)cc4cc32)cc1)c1ccc(Cl)c(Cl)c1`, the growth is 105%.
In the case of `CN(C)Cc1cn(-c2ncc(-c3ccc(C(F)(F)F)cc3)c(NC3CCCCCC3)n2)nn1`, the growth was 95.6%.
For the compound `O=C(CSSCC(=O)c1ccc(Cl)cc1)c1ccc(Cl)cc1`, the growth is 79.5%.
With `COc1ccc2c(c1OC)O/C(=C\c1ncc([N+](=O)[O-])n1C)C2=O`, the growth is -17.1% (active).
`Nc1ncn([C@@H]2O[C@H](CO)[C@@H](O)[C@H]2O)c(=O)n1`: the growth was 37.2%.
For `CSC1=NCCCC1`, the growth is 112%.
With `COc1ccc(/C=C2/CN(CCC#N)C/C(=C\c3ccc(OC)cc3)C2=O)cc1`, the growth was 31.1%.
In the case of `c1ccc([C@H]2CN3CCSC3=N2)cc1`, the growth is 96.8%.
As for `COc1cc(Cl)cc(-c2nn(-c3cccc(NC(=O)c4ccc(N5CCOCC5)c(C(F)(F)F)c4)c3)cc2-c2ccncc2)c1`, the growth is 79%.
As for `COc1ccc(OC)c(/C=C/c2nc(SCc3ccccc3)n(-c3ccc(Cl)cc3)n2)c1`, the figure is 54.3%; as for `COc1ccc(N=C2C(=Nc3ccc(OC)cc3)N(c3ccc(N(C)C)cc3)C(=S)N2c2ccc(OC)cc2)cc1`, 90.9%.
On to `CCCCCCN1CCN(Cc2ccc(N(CC)CC)cc2)C(=O)C1=O`, for which the growth was 39.9%.
On to `N#Cc1ncc(-c2ccc(C(F)(F)F)cc2)c(NCc2cc(C(F)(F)F)cc(C(F)(F)F)c2)n1`, for which the growth is 10.6%.
In the case of `COc1ccc2c(c1)O/C(=C\c1ccc([N+](=O)[O-])s1)C2=O`, the growth is 5.99% (active).
With `CCCCN(CCCC)c1cc(C(=O)CCCCCN)c2ccccc2n1`, the growth was 94.5%.
The result for `O=C(O)CCCCSc1ncnc2nc[nH]c12` reads 103%.
Consider `O=C(Nc1cccc(-n2cc(-c3ccncc3)c(-c3ccc(O)c(Cl)c3)n2)c1)c1cc(C(F)(F)F)cc(C(F)(F)F)c1`, for which the growth is 57.5%.
